# Screen size: about 310,000 compounds; about 14,000 (4.5%) showed an effect of 50% or more. The effect is printed as a negative number. Many of the other results were omitted from the sample, so strong results are more common in it than they were.
# Target: human ether-à-go-go-related gene (hERG) potassium channel (human, UniProt Q12809)
# Test: primary screen, population patch clamp on CHO cells stably expressing hERG; higher = less effect of the substance
# 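Also: peak tail current of the secondary pulse compared with the same well before compound.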
# Chain of human ether-à-go-go-related gene (hERG) potassium channel (Q12809 whole entry, looked up): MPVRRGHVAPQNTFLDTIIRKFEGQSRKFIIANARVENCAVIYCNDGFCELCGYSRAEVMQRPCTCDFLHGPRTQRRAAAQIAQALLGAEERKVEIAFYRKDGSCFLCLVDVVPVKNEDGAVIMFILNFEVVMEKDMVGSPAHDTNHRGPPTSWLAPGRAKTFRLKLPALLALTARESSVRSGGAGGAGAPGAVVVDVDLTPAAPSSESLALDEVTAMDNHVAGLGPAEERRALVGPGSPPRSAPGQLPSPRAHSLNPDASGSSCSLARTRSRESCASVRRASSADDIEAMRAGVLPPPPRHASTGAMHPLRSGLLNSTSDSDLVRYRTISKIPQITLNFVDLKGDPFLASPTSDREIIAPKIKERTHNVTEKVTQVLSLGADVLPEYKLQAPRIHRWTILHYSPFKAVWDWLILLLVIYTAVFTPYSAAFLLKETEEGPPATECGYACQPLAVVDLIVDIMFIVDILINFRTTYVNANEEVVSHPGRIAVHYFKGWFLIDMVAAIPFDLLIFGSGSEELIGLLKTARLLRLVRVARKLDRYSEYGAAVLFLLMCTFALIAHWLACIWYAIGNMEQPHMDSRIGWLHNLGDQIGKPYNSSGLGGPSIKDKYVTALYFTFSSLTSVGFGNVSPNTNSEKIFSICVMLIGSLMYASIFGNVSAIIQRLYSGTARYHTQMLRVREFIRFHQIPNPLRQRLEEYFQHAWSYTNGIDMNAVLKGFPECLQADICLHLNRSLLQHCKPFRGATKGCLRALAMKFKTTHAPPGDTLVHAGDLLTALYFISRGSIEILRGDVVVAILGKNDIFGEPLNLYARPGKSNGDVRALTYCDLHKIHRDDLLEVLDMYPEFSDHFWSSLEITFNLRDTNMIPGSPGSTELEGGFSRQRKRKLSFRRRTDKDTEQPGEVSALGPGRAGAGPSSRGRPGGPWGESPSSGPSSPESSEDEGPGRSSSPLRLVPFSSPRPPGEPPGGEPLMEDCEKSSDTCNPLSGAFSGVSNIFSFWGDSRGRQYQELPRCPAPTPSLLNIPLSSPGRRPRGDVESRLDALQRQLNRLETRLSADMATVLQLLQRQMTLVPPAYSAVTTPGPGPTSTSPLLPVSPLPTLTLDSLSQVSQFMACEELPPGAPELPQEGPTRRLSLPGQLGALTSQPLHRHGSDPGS
row,Structure (SMILES),"hERG current change (%, negative = inhibition) at 10uM [%]"
1,Cc1cc(C)n2nc(SCc3ccc(F)cc3Cl)nc2n1,-4.5
2,CC1CCCC(NC(=O)COC(=O)CN2C(=O)C3CCCCC3C2=O)C1C (stereo not drawn),10.3
3,O=C(C1CCN(c2ncnc3c2nc2n3CCCCC2)CC1)N1CCN(c2cccc(Cl)c2)CC1,-36.7
4,Brc1ccc2c(c1)OCCOCCOCCOCCOCCOCCO2,-70.8
5,CC(C)c1nc2oc3c(NCc4ccccn4)ncnc3c2c2c1COC(C)(C)C2,5.62
6,O=C(Nc1ccccc1C(=O)Nc1ccc(Br)cn1)c1cccc([N+](=O)[O-])c1,16.6
7,CCOc1cc(/C=N/NC(=O)c2nn(C)cc2Br)ccc1OCc1ccccc1,5.59
8,Cl.Fc1ccc(Nc2nc(N3CCOCC3)nc(N3CCOCC3)n2)cc1,4.26
9,COC(=O)c1ccccc1N1CCS(=O)(=O)CC1,18.3
10,Br.COc1ccc(Nc2nc(-c3sc(NC(C)=O)nc3C)cs2)cc1,3.32
11,O=C(Nc1ccc(S(=O)(=O)NCC2CCCO2)cc1)c1ccccc1 (stereo not drawn),2.19
12,Cc1ccc2nc3nc(NCC4CCCO4)c(C(=O)NC4CCCC4)cc3c(=O)n2c1 (stereo not drawn),-75.6
13,Cc1ccc(S(=O)(=O)N2CCN(S(=O)(=O)N3CCOCC3)CC2)cc1,13.4
14,O=C1OC2(c3ccccc3)C3CCCC2C13,11.1
15,CC(C)CCN(Cc1ccco1)S(=O)(=O)c1csc(C(N)=O)c1,-14.9
16,CCOC(=O)c1ccc(NC(=O)c2c(C)[nH]c(C(=O)OCC)c2C)cc1,-6.95
17,COCCCNc1nc(-c2ccncc2)nc2ccccc12,-15.5
18,N=c1c2c(-c3ccccc3)c(-c3ccccc3)oc2ncn1CCN1CCOCC1,-70.8
19,Cc1nc(C)c(N)c(=O)[nH]1.Cl,16.3
20,COCCCN(C(=O)CCOc1ccc(C)cc1)c1c(N)n(Cc2ccccc2)c(=O)[nH]c1=O,-20.2
21,CCOC(=O)c1c(S(=O)(=O)N2c3ccccc3CC2C)c(C)n(C)c1C (stereo not drawn),13.1

row,Structure (SMILES),"hERG current change (%, negative = inhibition) at 10uM [%]"
1,CCCOC(=O)C1=C(C)NC2=C(C(=O)C(C(=O)OC)C(C)C2)C1c1ccc(N(CC)CC)cc1 (stereo not drawn),-5.21
2,O=C(COC(=O)c1ccccc1O)Nc1ccc(OC(F)F)cc1,2.74
3,O=C(CSc1nnc(-c2c[nH]c3ccccc23)n1-c1ccc(F)cc1)NCc1ccco1,-22
4,O=C(N1CCOCC1)N1CCN(S(=O)(=O)N2CCOCC2)CC1,11.3
5,COc1ccc(C2c3ccc4ccccc4c3Oc3ncn(Cc4ccco4)c(=N)c32)cc1OC (stereo not drawn),-62.9
6,COc1ccc(-c2nnc3sc(C4CCCCC4)nn23)cc1OC,-51.1
7,CCOc1ccc(N2CCc3c(C)nc(SC)nc32)cc1,-2.26
8,O=[N+]([O-])c1cc(-c2nnc(N3CCOCC3)c3ccccc23)ccc1N1CCOCC1,-40.3
9,CCCN1CCC(=O)N([C@H](CSc2ccc(C)cc2)c2ccccc2)CC1,-76
10,c1ccc(-c2ccc(-c3[nH]ncc3CN3CCC(N4CCSCC4)CC3)cc2)cc1,-80.7
11,CCN1CCN(Cc2c(O)ccc3c2O/C(=C\c2ccc(C)cc2)C3=O)CC1,-35.7
12,CCOC(=O)c1cc(C#N)c(C)nc1N(CC)CC,-3.53
13,O=C(Nc1ccc(Cl)c(C(F)(F)F)c1)C(=O)N1CCCCC1,-1.61
14,Cc1cc(=O)oc(C)c1C(=O)N[C@@H]1CCCCNC1=O,7.72
15,CON(C)S(=O)(=O)c1cccc(C(=O)NC2CCSc3ccccc32)c1 (stereo not drawn),-9.64
16,COc1cc(OC)c(C2=NOC(C(=O)N3CCN(C(=O)c4ccco4)CC3)C2)cc1Cl (stereo not drawn),-35.3
17,O=C(Cn1nc(-c2ccc(N3CCOCC3)c([N+](=O)[O-])c2)c2ccccc2c1=O)N1CCCCC1,-68.2
18,CC(CC(=O)N(C)CC(=O)Nc1ccc(N2CCOCC2)cc1)c1ccccc1 (stereo not drawn),-13.3
19,CCOc1ccc(/C=C(\C#N)C(=O)c2c(C)[nH]c3ccccc23)cc1OC,-4.5
20,COc1ccc(S(=O)(=O)NCC(c2cccnc2)N2CCN(Cc3ccccc3)CC2)cc1 (stereo not drawn),-58.5
21,Cc1ccc2oc(=O)cc(CN3CCN(C/C=C/c4ccccc4)CC3)c2c1,-76.9

row,Structure (SMILES),"hERG current change (%, negative = inhibition) at 10uM [%]"
1,O=C(COc1ccc([N+](=O)[O-])cc1)N(Cc1cccs1)C1CCS(=O)(=O)C1 (stereo not drawn),-52.3
2,CN1CCN(CCC(=O)Nc2cccc(F)c2)CC1,-1.22
3,CCCCc1cc2c(cc1NC(=O)CN1CCCCC1)OCCO2.Cl,3.82
4,CCOc1cccc(N(C(=O)c2ccco2)C(C(=O)NC2CCCC2)c2cccnc2)c1 (stereo not drawn),0.854
5,COc1ccccc1CNC(=O)Cn1cnnn1,14.5
6,O=C(CSc1nnc(CN2CCCCC2)n1-c1ccccc1)c1ccc2c(c1)OCO2,-25.4
7,C=C(C)CN=C1NN=C(c2cc(C)n(-c3ccc(C)cc3)c2C)CS1,4.06
8,CCCCCOC(=O)C1[C@H]2C(=O)N(Cc3cccs3)C[C@]23C=C[C@H]1O3 (stereo partly drawn),1.95
9,Cc1cc(C)c2c(CN3CCCCC3C)cc(=O)oc2c1.Cl (stereo not drawn),13.9
10,CC(/C=C1\SC(=S)N(CCC(=O)Nc2cccc(C(=O)O)c2)C1=O)=C\c1ccccc1,10.9
11,Fc1ccc(CN2CCN(c3ncnc4scc(-c5ccccc5)c34)CC2)cc1,-39.9
12,Cc1cc(C)c2sc(N(CCN(C)C)C(=O)c3ccc4ccccc4c3)nc2c1.Cl,7.53
13,CC1(C)CC2CC(C)(CN2C(=O)C23CCC(C)(C(=O)O2)C3(C)C)C1 (stereo not drawn),-8.69
14,CCC(CC)C(=O)N1N=C(c2ccc(NS(C)(=O)=O)cc2)CC1c1ccc(C)cc1 (stereo not drawn),-7.85
15,O=C(Nc1nc2ccccc2s1)c1cccc(S(=O)(=O)N2CCc3ccccc32)c1,-7.03
16,C[C@@H](CSc1ccc(Br)cc1)CN1CC[C@H](O)CCC1=O,-12
17,COc1ccc(S(=O)(=O)N2CCN(c3cc(-c4ccccc4)nc4ncnn34)CC2)cc1,-53.3
18,Cc1ccc(N(CC2CO2)S(=O)(=O)c2ccccc2[N+](=O)[O-])cc1 (stereo not drawn),1.23
19,CCS(=O)(=O)Nc1ccc(C2=NN(C(=O)c3ccco3)C(c3ccco3)C2)cc1 (stereo not drawn),-7.66
20,CCC(C)c1ccccc1N1CC(C(=O)NCCC2=CCCCC2)CC1=O (stereo not drawn),8.97
21,C[C@@H](NC(=O)c1nc[nH]c1C(=O)NC1CCN(C(=O)OC(C)(C)C)CC1)c1ccccc1,-14.4

row,Structure (SMILES),"hERG current change (%, negative = inhibition) at 10uM [%]"
1,Cc1ccc(NC(=O)C(C)Sc2nnc(C)n2C2CC2)cc1S(=O)(=O)N1CCOCC1 (stereo not drawn),-13.9
2,Cc1ccc(C(=O)O/N=C(\c2ccccc2)c2cccnc2)cc1,-18.7
3,CCOC(=O)/C(C#N)=C/c1ccc(OC(=O)c2ccccn2)cc1,-5.99
4,Cc1ccc(-n2c(SCC(=O)N3CCCCC3)nc(O)cc2=O)cc1,16.1
5,COc1ccc(CN(CC(=O)NCc2ccc(F)cc2)C(=O)c2ccco2)cc1,-61.7
6,COc1cccc(-c2cc(C(F)(F)F)n3nc(C(=O)N4CCCCC4c4cccnc4)cc3n2)c1 (stereo not drawn),-23.1
7,COc1cc2c(cc1OC)CN(c1ccc([N+](=O)[O-])cc1Cl)CC2,-41
8,CS(=O)(=O)c1ccc(S(=O)(=O)N2CCC(CO)(CCCc3ccccc3)CC2)cc1,-41.4
9,O=C(CN1CCCC1)Nc1ccc(NC(=O)Nc2ccccc2)cc1,6.42
10,CCCNC(=O)c1ccc(N2CC3CC(C2)c2cccc(=O)n2C3)c(NC(=O)Nc2ccc(CC)cc2)c1 (stereo not drawn),-78.7
11,CCOCCn1c(COc2ccc(C)cc2)nc2ccccc21,-52.6
12,COC(=O)c1ccc(C)c(NC(=O)c2ccc(CN3CCc4ccccc4C3)cc2)c1,6.57
13,COc1ccc(C(=O)c2c(C)oc3ccc(O)c(CN4CCOCC4)c23)cc1,-29.5
14,CN1CCN(C(=O)c2ccc3c(c2)NC(=O)C(N2CCOCC2)S3)CC1 (stereo not drawn),3.85
15,CC(=O)c1ccc(OCC(C)Oc2ccc(C#N)cc2)cc1 (stereo not drawn),-62.8
16,COc1cccc(CCN2CCC(CNS(=O)(=O)c3cc(-c4cc(C)no4)ccc3OC)CC2)c1,-74.9
17,C=CCNC(=O)c1ccc2nc(-c3ccccc3)c(-c3ccccc3)nc2c1,-15.4
18,CC(C)Cn1c(NCCN(C)C)nc2c1c(=O)[nH]c(=O)n2C,10.1
